The values that follow come from PMC7862700, “An all-to-all approach to the identification of sequence-specific readers for epigenetic DNA modifications on cytosine”.

Common to all, as to assay: DAPPL (digital affinity profiling via proximity ligation, sequencing); 10 mM Tris-HCl pH 7.5, 50 mM NaCl, 1 mM DTT, 4% glycerol, room temperature, 30 min; GST-TFs on glutathione beads, 16-mer random dsDNA library, 0.1% formaldehyde crosslink after washing; high values mean tight binding
For one assay, the target named is T1, FLI1 (Homo sapiens, UniProt Q01543 1-452).
T1 sequence: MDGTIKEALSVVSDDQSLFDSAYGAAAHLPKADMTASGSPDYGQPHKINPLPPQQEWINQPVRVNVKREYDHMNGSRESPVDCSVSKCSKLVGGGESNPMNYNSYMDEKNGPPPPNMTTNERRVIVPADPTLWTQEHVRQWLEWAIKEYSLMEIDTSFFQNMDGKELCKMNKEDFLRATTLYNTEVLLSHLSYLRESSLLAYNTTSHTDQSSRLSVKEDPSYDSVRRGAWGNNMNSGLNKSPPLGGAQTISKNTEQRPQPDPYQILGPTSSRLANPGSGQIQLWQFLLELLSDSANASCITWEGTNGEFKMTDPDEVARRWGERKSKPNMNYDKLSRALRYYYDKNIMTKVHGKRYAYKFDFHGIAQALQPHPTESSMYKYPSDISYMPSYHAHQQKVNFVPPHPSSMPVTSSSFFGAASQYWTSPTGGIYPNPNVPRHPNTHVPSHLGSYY
Particulars: protein: recombinant; tags: N-terminal GST; dsDNA, one strand shown. In a few lines:
(§1)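 Beads coated with glutathione captured GST-fused human transcription factors that had been expressed in yeast, and the factors were then given DNA barcodes and pooled with a tag-only sample. The pools were incubated with 200 nmole of a random double-stranded 16-mer DNA library in Tris/NaCl/DTT/glycerol buffer for 30 min at room temperature, washed, crosslinked with 0.1% formaldehyde and proximity-ligated with BsaI/T4 ligase at 37 °C for 1 h. PCR amplification and Illumina NextSeq500 sequencing came last. Binding signal is each hexamer's read frequency for a factor divided by its frequency for the tag-only sample.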

A further assay addresses T2, ELK1 (Homo sapiens, UniProt P19419 1-428).
T2 sequence: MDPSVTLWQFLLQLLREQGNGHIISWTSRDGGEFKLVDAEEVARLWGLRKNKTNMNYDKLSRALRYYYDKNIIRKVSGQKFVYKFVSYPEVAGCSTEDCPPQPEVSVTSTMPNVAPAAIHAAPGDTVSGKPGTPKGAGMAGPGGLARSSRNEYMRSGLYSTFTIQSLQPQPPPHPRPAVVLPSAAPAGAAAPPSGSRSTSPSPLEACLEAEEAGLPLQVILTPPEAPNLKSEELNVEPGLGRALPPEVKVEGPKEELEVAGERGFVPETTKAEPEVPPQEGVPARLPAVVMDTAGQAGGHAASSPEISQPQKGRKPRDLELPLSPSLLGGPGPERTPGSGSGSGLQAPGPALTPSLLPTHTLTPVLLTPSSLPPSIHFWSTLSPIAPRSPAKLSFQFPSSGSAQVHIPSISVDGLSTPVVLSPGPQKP
Particulars: protein: recombinant; tags: N-terminal GST; dsDNA, one strand shown. An outline of the steps:
as §1

A further assay addresses T3, GABPA (Homo sapiens, UniProt Q06546 1-454).
T3 sequence: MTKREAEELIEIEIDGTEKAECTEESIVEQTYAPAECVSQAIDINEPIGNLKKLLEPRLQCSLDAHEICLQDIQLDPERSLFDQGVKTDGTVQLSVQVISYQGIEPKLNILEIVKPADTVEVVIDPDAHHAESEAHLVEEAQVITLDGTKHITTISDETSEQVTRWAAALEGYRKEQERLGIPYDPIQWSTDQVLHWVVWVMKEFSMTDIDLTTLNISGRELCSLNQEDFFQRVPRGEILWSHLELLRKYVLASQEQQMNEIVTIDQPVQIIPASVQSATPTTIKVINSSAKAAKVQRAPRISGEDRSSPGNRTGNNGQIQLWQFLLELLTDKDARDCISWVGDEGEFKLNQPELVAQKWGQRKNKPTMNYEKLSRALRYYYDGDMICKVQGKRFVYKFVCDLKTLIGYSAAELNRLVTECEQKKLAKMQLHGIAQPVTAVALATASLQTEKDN
To be noted: protein: recombinant; tags: N-terminal GST; dsDNA, one strand shown. In a few lines:
as §1

For the next assay, the target named is T4, ERG (Homo sapiens, UniProt P11308 1-479).
T4 sequence: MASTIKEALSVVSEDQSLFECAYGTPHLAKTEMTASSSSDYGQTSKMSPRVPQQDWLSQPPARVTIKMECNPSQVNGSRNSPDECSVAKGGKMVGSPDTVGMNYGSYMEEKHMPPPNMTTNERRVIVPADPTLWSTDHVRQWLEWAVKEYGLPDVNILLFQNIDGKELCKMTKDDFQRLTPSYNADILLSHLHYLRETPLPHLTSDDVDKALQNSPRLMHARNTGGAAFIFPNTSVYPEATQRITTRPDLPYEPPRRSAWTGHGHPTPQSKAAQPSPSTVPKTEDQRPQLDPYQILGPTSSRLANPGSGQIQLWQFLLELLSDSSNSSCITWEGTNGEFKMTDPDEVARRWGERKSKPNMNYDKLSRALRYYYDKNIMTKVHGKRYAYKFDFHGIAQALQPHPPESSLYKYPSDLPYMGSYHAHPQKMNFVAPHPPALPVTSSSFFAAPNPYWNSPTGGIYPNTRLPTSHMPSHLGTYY
To be noted: protein: recombinant; tags: N-terminal GST; dsDNA, one strand shown. An outline of the steps:
as §1

In another assay the target is ELF1 (Homo sapiens, UniProt P32519 1-619). Particulars: protein: recombinant; tags: N-terminal GST; dsDNA, one strand shown. In a few lines:
as §1

A further assay deals with T5, EHF (Homo sapiens, UniProt Q9NZC4 1-300).
T5 sequence: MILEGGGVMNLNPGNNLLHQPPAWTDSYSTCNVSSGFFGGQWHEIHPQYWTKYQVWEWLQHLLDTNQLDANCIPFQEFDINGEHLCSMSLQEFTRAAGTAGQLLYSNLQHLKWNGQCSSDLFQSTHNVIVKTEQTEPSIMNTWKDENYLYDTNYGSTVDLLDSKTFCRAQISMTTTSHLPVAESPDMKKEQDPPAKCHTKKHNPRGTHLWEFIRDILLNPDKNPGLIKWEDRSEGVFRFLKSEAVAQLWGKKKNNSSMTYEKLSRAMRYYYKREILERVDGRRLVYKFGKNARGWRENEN
Particulars: protein: recombinant; tags: N-terminal GST; dsDNA, one strand shown. In a few lines:
as §1

The target of another assay is T6, ELK3 (Homo sapiens, UniProt P41970 1-407).
T6 sequence: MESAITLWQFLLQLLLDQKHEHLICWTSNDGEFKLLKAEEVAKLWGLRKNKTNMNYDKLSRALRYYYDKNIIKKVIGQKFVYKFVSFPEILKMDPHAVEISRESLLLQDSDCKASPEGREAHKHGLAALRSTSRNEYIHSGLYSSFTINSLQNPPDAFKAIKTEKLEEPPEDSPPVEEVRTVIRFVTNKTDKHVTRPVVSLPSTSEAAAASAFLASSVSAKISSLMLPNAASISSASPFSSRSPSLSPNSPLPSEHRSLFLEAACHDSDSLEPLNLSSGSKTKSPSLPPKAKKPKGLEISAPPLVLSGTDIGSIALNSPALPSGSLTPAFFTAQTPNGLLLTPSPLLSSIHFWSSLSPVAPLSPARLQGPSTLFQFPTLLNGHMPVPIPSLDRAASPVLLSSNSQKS
Particulars: protein: recombinant; tags: N-terminal GST; dsDNA, one strand shown. An outline of the steps: as §1

The target in another assay is ETV5 (Homo sapiens, UniProt P41161 1-510). To be noted: protein: recombinant; tags: N-terminal GST; dsDNA, one strand shown. In a few lines:
as §1

The next assay concerns the target HSF1 (Homo sapiens, UniProt Q00613 1-529). Particulars: protein: recombinant; tags: N-terminal GST; chain copies: 3; dsDNA, one strand shown. In a few lines: as §1
The target in another assay is T7, SPIC (Homo sapiens, UniProt Q8N5J4 1-248).
T7 sequence: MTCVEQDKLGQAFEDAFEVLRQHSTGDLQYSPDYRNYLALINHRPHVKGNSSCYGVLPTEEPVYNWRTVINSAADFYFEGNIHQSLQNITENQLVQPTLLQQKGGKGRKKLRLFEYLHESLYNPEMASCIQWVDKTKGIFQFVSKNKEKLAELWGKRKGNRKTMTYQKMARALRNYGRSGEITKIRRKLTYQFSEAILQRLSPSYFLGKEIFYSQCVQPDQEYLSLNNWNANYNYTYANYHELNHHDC
Particulars: protein: recombinant; tags: N-terminal GST; dsDNA, one strand shown. In a few lines: as §1

The target of a further assay is ELF4 (Homo sapiens, UniProt Q99607 1-663). Particulars: protein: recombinant; tags: N-terminal GST; dsDNA, one strand shown. In a few lines:
as §1

For the next assay, the target named is T8, ETV2 (Homo sapiens, UniProt O00321 1-342).
T8 sequence: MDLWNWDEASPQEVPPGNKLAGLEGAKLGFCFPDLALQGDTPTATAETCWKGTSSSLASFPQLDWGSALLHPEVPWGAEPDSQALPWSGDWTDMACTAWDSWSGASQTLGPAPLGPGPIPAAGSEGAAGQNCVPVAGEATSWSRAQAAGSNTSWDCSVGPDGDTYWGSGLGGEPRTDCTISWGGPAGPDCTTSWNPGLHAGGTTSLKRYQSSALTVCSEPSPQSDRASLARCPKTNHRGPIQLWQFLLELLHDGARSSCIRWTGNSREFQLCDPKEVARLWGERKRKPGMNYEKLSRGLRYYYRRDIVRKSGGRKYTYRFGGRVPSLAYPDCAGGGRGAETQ
To be noted: protein: recombinant; tags: N-terminal GST; dsDNA, one strand shown. In a few lines: as §1

Another assay has as its target T9, ELF3 (Homo sapiens, UniProt P78545 1-371).
T9 sequence: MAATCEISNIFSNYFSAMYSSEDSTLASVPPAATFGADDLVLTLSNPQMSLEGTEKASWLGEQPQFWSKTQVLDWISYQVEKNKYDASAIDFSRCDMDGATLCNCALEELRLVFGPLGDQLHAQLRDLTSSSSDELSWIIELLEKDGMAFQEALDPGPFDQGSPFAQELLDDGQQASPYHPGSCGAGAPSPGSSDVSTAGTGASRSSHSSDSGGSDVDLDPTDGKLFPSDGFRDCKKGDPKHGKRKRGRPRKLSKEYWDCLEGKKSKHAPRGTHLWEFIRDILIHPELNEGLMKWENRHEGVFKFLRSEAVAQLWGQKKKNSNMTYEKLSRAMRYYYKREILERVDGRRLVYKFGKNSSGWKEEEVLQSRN
To be noted: protein: recombinant; tags: N-terminal GST; dsDNA, one strand shown. An outline of the steps:
as §1

A further assay concerns the target ETV1 (Homo sapiens, UniProt P50549 1-477). To be noted: protein: recombinant; tags: N-terminal GST; dsDNA, one strand shown. In a few lines: as §1

Sequence of ETV5 (P41161 whole entry): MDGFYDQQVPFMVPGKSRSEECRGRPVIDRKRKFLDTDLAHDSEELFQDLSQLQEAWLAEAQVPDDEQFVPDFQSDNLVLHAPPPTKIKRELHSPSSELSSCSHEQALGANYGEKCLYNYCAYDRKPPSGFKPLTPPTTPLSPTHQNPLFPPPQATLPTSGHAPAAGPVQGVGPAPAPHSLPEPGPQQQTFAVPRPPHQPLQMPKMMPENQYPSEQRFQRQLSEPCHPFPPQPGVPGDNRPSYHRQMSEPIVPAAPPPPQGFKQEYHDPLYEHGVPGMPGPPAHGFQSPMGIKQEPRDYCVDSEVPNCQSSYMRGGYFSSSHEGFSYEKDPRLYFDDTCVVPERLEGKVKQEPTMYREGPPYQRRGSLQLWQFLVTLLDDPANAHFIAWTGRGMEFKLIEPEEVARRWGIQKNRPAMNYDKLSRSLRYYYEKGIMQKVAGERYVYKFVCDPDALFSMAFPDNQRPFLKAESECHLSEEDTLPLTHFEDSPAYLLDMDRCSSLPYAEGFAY
Sequence of ELF4 (Q99607 whole entry): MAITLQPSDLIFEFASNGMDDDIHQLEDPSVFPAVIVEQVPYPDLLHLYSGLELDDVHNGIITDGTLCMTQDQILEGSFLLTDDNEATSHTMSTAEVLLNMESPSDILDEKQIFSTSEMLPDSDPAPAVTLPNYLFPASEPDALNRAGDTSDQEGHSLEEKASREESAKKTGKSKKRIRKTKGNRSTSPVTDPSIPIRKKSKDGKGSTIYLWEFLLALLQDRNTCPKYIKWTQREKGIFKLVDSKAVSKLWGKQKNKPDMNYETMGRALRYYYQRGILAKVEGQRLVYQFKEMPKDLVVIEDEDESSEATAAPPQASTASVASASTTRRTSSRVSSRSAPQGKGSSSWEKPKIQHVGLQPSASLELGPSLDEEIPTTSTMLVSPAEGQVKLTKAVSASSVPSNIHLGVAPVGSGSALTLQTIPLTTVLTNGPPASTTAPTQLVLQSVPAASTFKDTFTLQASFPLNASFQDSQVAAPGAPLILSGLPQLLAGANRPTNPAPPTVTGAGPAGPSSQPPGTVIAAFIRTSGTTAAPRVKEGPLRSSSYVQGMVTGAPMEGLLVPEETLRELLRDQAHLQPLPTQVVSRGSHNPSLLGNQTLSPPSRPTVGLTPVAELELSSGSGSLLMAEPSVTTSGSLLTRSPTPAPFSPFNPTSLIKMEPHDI
Sequence of ETV1 (P50549 whole entry): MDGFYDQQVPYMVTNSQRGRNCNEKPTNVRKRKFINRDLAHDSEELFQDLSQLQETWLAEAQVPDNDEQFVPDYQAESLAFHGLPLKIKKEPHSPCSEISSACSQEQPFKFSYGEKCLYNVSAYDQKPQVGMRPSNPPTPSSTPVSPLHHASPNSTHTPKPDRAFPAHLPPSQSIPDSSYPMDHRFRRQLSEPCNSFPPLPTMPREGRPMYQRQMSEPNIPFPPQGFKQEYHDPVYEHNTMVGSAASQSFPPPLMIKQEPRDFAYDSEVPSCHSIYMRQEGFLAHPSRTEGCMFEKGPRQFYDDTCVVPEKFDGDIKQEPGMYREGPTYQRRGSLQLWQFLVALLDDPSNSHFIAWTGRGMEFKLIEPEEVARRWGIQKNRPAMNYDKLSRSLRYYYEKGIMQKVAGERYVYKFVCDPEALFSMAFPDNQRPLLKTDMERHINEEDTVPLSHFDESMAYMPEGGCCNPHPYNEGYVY
Sequence of ELF1 (P32519 whole entry): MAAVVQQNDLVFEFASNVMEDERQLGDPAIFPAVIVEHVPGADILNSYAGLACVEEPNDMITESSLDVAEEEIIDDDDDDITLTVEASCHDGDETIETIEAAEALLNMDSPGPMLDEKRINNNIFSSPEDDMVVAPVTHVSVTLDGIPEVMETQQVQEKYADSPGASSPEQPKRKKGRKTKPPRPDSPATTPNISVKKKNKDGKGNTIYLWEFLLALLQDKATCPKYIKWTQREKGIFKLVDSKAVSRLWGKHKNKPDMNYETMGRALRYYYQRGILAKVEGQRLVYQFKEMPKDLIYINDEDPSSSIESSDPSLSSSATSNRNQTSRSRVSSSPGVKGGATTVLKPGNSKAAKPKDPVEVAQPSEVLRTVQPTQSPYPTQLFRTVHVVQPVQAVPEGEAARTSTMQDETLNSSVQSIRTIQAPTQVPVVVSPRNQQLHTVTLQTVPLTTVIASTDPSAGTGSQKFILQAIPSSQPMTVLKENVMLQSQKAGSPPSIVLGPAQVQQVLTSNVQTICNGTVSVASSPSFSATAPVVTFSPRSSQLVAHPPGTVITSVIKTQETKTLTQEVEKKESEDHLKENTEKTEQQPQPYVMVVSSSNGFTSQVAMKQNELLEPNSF
Sequence of HSF1 (Q00613 whole entry): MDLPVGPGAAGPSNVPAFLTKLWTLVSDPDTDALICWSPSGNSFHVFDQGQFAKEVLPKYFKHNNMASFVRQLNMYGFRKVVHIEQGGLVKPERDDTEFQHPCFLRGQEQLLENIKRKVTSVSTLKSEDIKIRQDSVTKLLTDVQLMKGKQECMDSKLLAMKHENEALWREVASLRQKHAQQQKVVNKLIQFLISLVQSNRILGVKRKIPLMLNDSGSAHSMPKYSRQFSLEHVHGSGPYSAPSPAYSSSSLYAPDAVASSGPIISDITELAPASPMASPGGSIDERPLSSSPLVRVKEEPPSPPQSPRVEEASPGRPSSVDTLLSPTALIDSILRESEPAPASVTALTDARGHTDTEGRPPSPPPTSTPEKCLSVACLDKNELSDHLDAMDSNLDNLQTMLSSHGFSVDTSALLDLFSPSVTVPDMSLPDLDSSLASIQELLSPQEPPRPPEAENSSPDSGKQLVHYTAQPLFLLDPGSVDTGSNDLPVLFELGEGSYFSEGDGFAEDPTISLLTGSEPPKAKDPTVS

Take AACGTA: the binding signal with FLI1 is 1.06 fold enrichment (6-mer frequency, TF over GST control); with ELK1, 1.05 fold enrichment (6-mer frequency, TF over GST control); with GABPA it was 1.02 fold enrichment (6-mer frequency, TF over GST control); in the assay with ERG it was 1.04 fold enrichment (6-mer frequency, TF over GST control); with ELF1 it was 1.02 fold enrichment (6-mer frequency, TF over GST control); with EHF, 1.01 fold enrichment (6-mer frequency, TF over GST control). Also, the binding signal in the assay with ELK3 is 1.11 fold enrichment (6-mer frequency, TF over GST control); with ETV5, 1.04 fold enrichment (6-mer frequency, TF over GST control); in the assay with HSF1 it was 1.03 fold enrichment (6-mer frequency, TF over GST control); in the assay with SPIC, 1.02 fold enrichment (6-mer frequency, TF over GST control); in the assay with ELF4 it was 1.03 fold enrichment (6-mer frequency, TF over GST control); with ETV2 it was 1.01 fold enrichment (6-mer frequency, TF over GST control). For the same sequence, the binding signal with ELF3 is 1.01 fold enrichment (6-mer frequency, TF over GST control); with ETV1, 1.06 fold enrichment (6-mer frequency, TF over GST control).
